Screens: PubChem, National Center for Advancing Translational Sciences (NCATS)
In the library only some 4.7% were active in any assay of this set; here they are far more common.
HTT promoter inh – HTT promoter inhibition | AID 1508623 | HEK293 HTT promoter firefly luciferase reporter, 24 h | actives 0.93% (n = 48,000) | Potency, µM (doses to about 57.5 µM), inactives show at the top dose activity change, negative = inhibition, actives largely listed as inhibitors; also: potency is read from the fitted curve at half-maximal effect; nearly all actives have a fitted effect of over 50% in size
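Firefly luciferase signal from promoter-reporter HEK293 cells was scaled between vehicle (0%) and zero RLU (-100%). Compounds were tested at final concentrations of up to 57.5 uM over 24 h at 37 degrees C. PTC124 at 50 uM final served as control inhibitor.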
DRV1 agonist – activates human resolvin D1 receptor GPR32. O75388. CHO-K1 GPR32 beta-arrestin PathHunter luminescence, 90 min; zero percent set by DMSO-only wells. activation, % at 76.9 µM. actives 2.5% (n = 48,000). AID 1346428;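 active = activation of at least 60% and not above a set upper limit, about 1 call in 100 departs from these limits; inconclusive = activation of 40% to 60%, or above that upper limit; inactive = activation under 40%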; also: 0% is about no effect
Target sequence (O75388 whole entry, looked up): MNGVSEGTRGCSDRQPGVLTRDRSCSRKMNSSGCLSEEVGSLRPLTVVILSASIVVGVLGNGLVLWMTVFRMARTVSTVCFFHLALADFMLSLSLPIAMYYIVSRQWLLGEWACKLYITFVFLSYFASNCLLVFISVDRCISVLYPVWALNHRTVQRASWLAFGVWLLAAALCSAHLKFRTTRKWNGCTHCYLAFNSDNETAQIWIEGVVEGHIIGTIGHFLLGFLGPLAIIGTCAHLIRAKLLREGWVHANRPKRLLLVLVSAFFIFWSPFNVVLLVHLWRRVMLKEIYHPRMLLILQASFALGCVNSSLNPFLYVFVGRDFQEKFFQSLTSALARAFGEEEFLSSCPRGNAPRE
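Using DMSO wells as EC0, agonist-induced signal was taken as chemiluminescence from beta-Gal reconstituted upon beta-arrestin recruitment to GPR32 in CHO-K1 cells after 90 min compound treatment.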
HTT-AS promoter – activates huntingtin-antisense promoter activity; HEK293 HTT-AS promoter firefly luciferase reporter, 24 h; response scale: percent change from vehicle, -100% = no light; Potency, µM (titrated, usually from 57.5 µM), for inactives: at the highest dose activity change, positive = activation, actives largely listed as activators; actives 0.24% (n = 48,000); also: potency is read from the fitted curve at half-maximal effect; nearly all actives have a fitted effect of over 55% in size
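Firefly luciferase signal from promoter-reporter HEK293 cells was scaled between vehicle (0%) and zero RLU (-100%). Compounds were tested at final concentrations of up to 57.5 uM over 24 h at 37 degrees C. PTC124 at 50 uM final served as control inhibitor.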
NTMT1 inhibitor – NTMT1 methyltransferase inhibition; NTMT1 MTase-Glo SAH luminescence, purified enzyme; Potency, µM (series often up to 114 µM), without a hit: top-dose activity change, negative = inhibition, most hits filed as inhibitors; actives 2.5% (n = 59,000); Q9BV86;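 also: potency is read from the fitted curve at half-maximal effect; plate controls were DMSO vehicle for no effect and no enzyme for full effect; nearly all actives have a fitted effect of over 65% in size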
Target sequence (Q9BV86 whole entry, looked up): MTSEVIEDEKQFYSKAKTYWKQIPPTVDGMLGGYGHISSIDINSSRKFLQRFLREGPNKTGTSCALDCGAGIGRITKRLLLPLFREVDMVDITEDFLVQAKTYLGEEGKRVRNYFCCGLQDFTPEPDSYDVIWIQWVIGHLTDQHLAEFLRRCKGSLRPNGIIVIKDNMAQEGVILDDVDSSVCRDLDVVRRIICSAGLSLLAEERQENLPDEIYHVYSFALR
FH mod – Identification of activators of human fumarate hydratase by quantitative high-throughput screening; actives 0.22% (n = 54,000); FH coupled MDH/diaphorase resazurin fluorescence, 15 min; Potency, µM (top dose mostly 79.9 µM), inactives show at the highest dose activity change, negative = inhibition, actives largely listed as inhibitors; Fumarate hydratase, mitochondrial (Homo sapiens), P07954; AID 1347055, 2019; also: potency is read from the fitted curve at half-maximal effect; % is scaled to controls: 0 for no effect and ±100 for the full control effect; the screen sought activators but most active calls are inhibition curves; nearly all actives have a fitted effect of over 45% in size
* marks the source's active call; other numbers are inactive results; ? = inconclusive; . = not tested or not shown; ! = not confirmed by another sample; [ ] = another dose, or the depositor's remark. Unless noted, calls follow the shape of the dose curve; as a rule, active = well fitted curve in the direction sought with a large enough effect; inconclusive = small, poorly fitted or top-dose-only effect, or another doubt; inactive = no such curve, though single readings can be large; an effect the other way counts as inactive or inconclusive.

SMILES	HTT promoter inh	DRV1 agonist	HTT-AS promoter	NTMT1 inhibitor	FH mod
CC(=O)N1c2nc(-c3ccco3)nn2C2(CCCCC2)[C@@H]2CCCC[C@@H]21	-1%	-4	-8%	-18%	-7%
CCCNC(=O)N1CCCN(S(=O)(=O)c2ccc3c(ccn3CC)c2)CC1	-32%	-2	-14%	-1%	0%
CNC[C@H](O)[C@@H](O)[C@H](O)[C@H](O)CO	6%	-7	-9%	44%[57.5 µM]	-1%[53.3 µM]
Cc1ccc(-c2nc3scc(CCNS(=O)(=O)c4ccc(C)c(C)c4)n3n2)cc1	-28%	7	-20%	9%	-21%
CCOC(=O)CSc1nc2ccc(NC(=O)COc3ccccc3)cc2s1	1%	61*	-6%	3%	-4%
C=C1/C(=C/C=C2\CCC[C@]3(C)[C@@H]([C@H](C)CC[C@@H](O)C(C)(C)O)CC[C@@H]23)C[C@@H](O)C[C@@H]1O	.	.	.	-27%[57.5 µM]	-3%
Cc1ccc(NC(=O)Cc2ccc(-n3c(C)nc4cccnc43)cc2)c(Cl)c1	8.9µM*	34	-41%	-2%	-12%
COc1cccc2cc(C(=O)Nc3ccc(CC(=O)O)cc3)c(=O)oc12	0.28µM*	-14	-90%	?	-7%
CN(C)CCNC(=O)c1cccn2c(=O)c3cc4ccccc4cc3nc12	.	.	.	-14%[29.8 µM]	-13%[13.5 µM]
COc1ccc(C)cc1NC(=O)N1CCN(c2cc(-c3noc(C)n3)ccc2C)CC1	?	-1	-43%	-10%	-5%
CCc1ccc(-n2nnc(-c3nsc(NC(=O)c4ccccc4Cl)n3)c2C)cc1	-34%	105*	-21%	-2%	5%
COc1ccc(Nc2oc(-c3ccc(COc4cccc(C)c4)o3)nc2C#N)cc1	-18%	97*	-22%	5%	-9%
COc1ccc(OCC(O)Cn2c(NCCO)nc3c2c(=O)n(C)c(=O)n3C)cc1 (centres undefined)	14µM*	-9	-67%	2%	-9%
CC(Sc1nccn1C)C(=O)Nc1ccccc1C#N (centres undefined)	-12%	-13	6%	-18%	-3%
Cc1cc(C(C#N)c2ccc(Cl)cc2)c(Cl)cc1NC(=O)c1cc(I)cc(I)c1O (centres undefined)	?	12	-93%	18µM*!	?
O=C(NCCc1csc(-c2cccnc2)n1)c1cccc(C(F)(F)F)c1	?	68*	-39%	-1%	-5%
CCCc1nn2c(=O)cc(COC(=O)c3cccc(NC(=O)CCc4ccccc4)c3)nc2s1	1%	-6	8%	5%	-27%
Cc1ccc(-n2nnc(-c3nsc(NC(=O)c4ccc(C)c(C)c4)n3)c2C)cc1	-30%	24	-18%	1%	9%
O=C(CNC(=O)c1ccc(F)cc1)OCc1cc(=O)n2nc(C3CC3)sc2n1	-8%	18	-13%	-6%	13%
COc1ccc(C)cc1NC(=O)c1nnn(CC(=O)Nc2c(C)cccc2C)c1N	-5%	2	-3%	-18%	-1%
CC(=O)N1c2ccc(S(=O)(=O)NCc3ccc(Cl)cc3)cc2CC1C (centres undefined)	?	-4	-37%	?	-1%
CCc1ccc(-c2cc(C)no2)cc1S(=O)(=O)Nc1ccc(Cl)cc1	?	-3	-42%	4%	?
CC(=O)N1c2c(cc(Br)cc2S(=O)(=O)Nc2ccccc2C)CC1C (centres undefined)	-23%	1	-25%	16%	-7%
CCOc1ccc(N2CC(c3nc4ccccc4n3CCOc3ccccc3OC)CC2=O)cc1 (centres undefined)	?	-20	-27%	3%	-24%
N#C/C(=C\c1ccc(-c2ccc(C(=O)O)cc2)o1)C(=O)Nc1ccccc1C(=O)O	-6%	-2	-19%	2%	14µM*
SMILES	HTT promoter inh	DRV1 agonist	HTT-AS promoter	NTMT1 inhibitor	FH mod
COc1ccc(C)cc1NC(=O)CCS(=O)(=O)c1cc2c3c(c1)CCN3C(=O)CC2	-6%	-5	6%	45µM*	-5%
Cc1n[nH]c(C)c1CCc1nc2c3ccccc3nc(SCC(=O)Nc3ccc(F)cc3)n2n1	-5%	72*	-45%	10%	-2%
COc1ccc(-c2nc(C)c(CCNC(=O)C(=O)Nc3c(C)cccc3C)s2)cc1OC	1%	70*	1%	11%	-7%
CCCCN(CC)C(=O)c1c[nH]c2ccc(S(=O)(=O)N(C)c3ccc(Cl)cc3)cc2c1=O	-26%	91*	-36%	?	1%
S=c1nc[nH]c2nc[nH]c12	?	-1	-46%	25µM*!	-8%[53.3 µM]
COc1ccc(CNS(=O)(=O)c2cc(Br)cc3c2N(C(C)=O)C(C)C3)cc1 (centres undefined)	-19%	19	-20%	-5%	-32%
Cc1ccc(/C=C/c2nc3ccccc3[nH]2)cc1	-68%	31	-72%	5µM*	0%
COc1ccc(S(=O)(=O)N(CCO)c2ccccc2CN(C)C/C=C/c2ccc(Cl)cc2)cc1	.	.	.	12%	.
Cc1cc(NC(=O)c2oc3c(c2C)-c2[nH]ncc2CC3)ccc1Br	68%	-5	1.1µM*	-28%	-54%
CC/C(=C(/c1ccc(O)cc1)c1ccc(OCCNC)cc1)c1ccccc1	.	.	.	11µM*	.
NS(=O)(=O)c1ccc(CCNC(=O)Cn2c(-c3cccs3)cc3ccccc32)cc1	?	2	-28%	?	-11%
COc1cc(NS(=O)(=O)c2ccc3[nH]c4c(c3c2)CCCCCC4)cc(OC)c1	?	102*	-28%	10%	?
Cc1nc2c3ccccc3nc(NNC(=O)CCC(=O)N3CCN(c4cccc(C(F)(F)F)c4)CC3)n2n1	?	-18	-27%	3%	12%
CCc1ccc(C2CC(=O)Nc3cc4c(cc32)OCO4)cc1 (centres undefined)	?	72*	-37%	89µM*	-6%
Cc1ccc(CNC(=O)CSc2n[nH]c(-c3ccc(F)cc3)n2)cc1	-28%	-20	-27%	1%	-26%
COc1ccc(-c2nc3ccccc3c(=O)n2Cc2ccccc2)cc1COc1ccc(NC(C)=O)cc1	.	.	.	8%	.
CN(C)c1ccc(-c2nc(-c3ccccn3)no2)cc1[N+](=O)[O-]	?	76*	-54%	?	-3%
